Cycloheximide cs: counter-screen hit for Shiga toxin inhibitors, cycloheximide. AID 2314. hit rate 12% among 300,000. cell reporter, cycloheximide protein synthesis inhibition counterscreen. max response, %; in the data active means max response mostly above about 13%, no sharp cut-off; inactive means mostly below about 14%; further: read at 38.3 µM for the half of the compounds with a filed dose; 0% is about no effect
Shiga toxin inh: inhibitors of Shiga toxin in Vero cells | Vero cells, Shiga toxin protein synthesis inhibition reporter | inhibition, % at 38.7 µM | hit rate 9.2% among 290,000 | AID 2315; in the data active means inhibition mostly above about 28%, no sharp cut-off; inactive means mostly below about 43%; further: 0% is about no effect
NS1 inh: influenza NS1 inhibition | Potency, µM (series often up to 46.1 µM), for inactives: at the top dose activity, positive = more growth | hit rate 0.4% among 270,000 | AID 2326; calls by dose curve; further: potency means the concentration at half of the fitted maximal effect; actives are rising curves; nearly all actives have a fitted effect of over 50% in size
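Recovery from NS1-induced slow growth read by OD600 in budding yeast switched to galactose assay medium (pH 6.0, -URA) at 1:100 dilution. Compound 23 nl per well; the matching strain lacking NS1 serves as control.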
Pf growth 96h: inhibits malaria parasite growth, 96 h; Potency, µM (top dose mostly 28.7 µM), for the others: at the top dose activity change, negative = inhibition, actives largely listed as inhibitors; AID 504834; P. falciparum luciferase reporter growth, 96 h; hit rate 6.9% among 320,000; further: potency means the concentration at half of the fitted maximal effect; on the % scale 0 is the no-effect control and ±100 the full control effect
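Luminescence readout: decreased luciferase signal marks inhibited growth of reporter-expressing P. falciparum in infected red cells (2% hematocrit, 0.05% parasitemia final), exposed to compound two generations (96 h, 37 C, 5% CO2).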
Sm TGR inh: blocks Schistosoma mansoni thioredoxin glutathione reductase. Q962Y6. purified TGR, DTNB reduction, TNB absorbance 405 nm. Potency, µM (doses to about 114 µM), for the others: at the highest dose activity change, negative = inhibition, actives largely listed as inhibitors. hit rate 3% among 360,000; further: potency means the concentration at half of the fitted maximal effect; on the % scale 0 is the no-effect control and ±100 the full control effect; nearly all actives have a fitted effect of over 60% in size
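TGR 20 nM + NADPH 100 uM (dispensed conc.), cpd preinc 15 min RT; start with NADPH (500 uM addition) then DTNB (15 mM addition). Kinetic TNB absorbance, 405 nm filter. Four-parameter Hill fit across titration.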
Pf growth 48h: P. falciparum growth inhibition at 48 hours (one generation) | AID 504832 | Potency, µM (highest dose often 28.7 µM), inactives show at the highest dose activity change, negative = inhibition, hits mostly inhibitors | hit rate 5.9% among 310,000 | P. falciparum luciferase growth in erythrocytes, 48 h; further: potency means the concentration at half of the fitted maximal effect; on the % scale 0 is the no-effect control and ±100 the full control effect
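Read-out is firefly luciferase luminescence from an integrated reporter in P. falciparum, so falling signal marks reduced parasite growth. Infected erythrocytes were at 2% hematocrit and 0.1% parasitemia (final) in Albumax-supplemented RPMI 1640.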
* marks the source's active call; other numbers are inactive results; u = inconclusive; x = not tested or not shown; [ ] = another dose, or the depositor's remark. Shown are actives, neighbours in structure and some others; about 21% of the full set was active somewhere. Unless noted, the call rests on the fitted dose curve; in most records, active means well fitted curve in the direction sought with a large enough effect; inconclusive means small, poorly fitted or top-dose-only effect, or another doubt; inactive means no such curve, though single readings can be large; an effect the other way counts as inactive or inconclusive.

SMILES	Cycloheximide cs	Shiga toxin inh	NS1 inh	Pf growth 96h	Sm TGR inh	Pf growth 48h
Cc1ccc(NC(=O)NC(=O)COc2ccccc2C(N)=O)c(C)c1	x	x	x	-12.0%	-9.5%	21.2%
c1ccc(-n2ncc3c(NCc4ccc5c(c4)OCO5)ncnc32)cc1	19.8*	41.7*	-4.3%	u	-7.4%	-1.1%
O=C(c1cc(-c2ccccc2Cl)nc2ccccc12)N1CCN(c2ccccc2O)CC1	x	x	x	4.15µM*	-3.8%	9.28µM*
O=C(Nc1ccc2c(c1)OC1(CCCC1)O2)C1CC1	17.0*	41.8	-88.6%	20.4%	0.0%	u
COc1cccc(CN2CCN(S(=O)(=O)c3ccc(Cl)s3)CC2)c1	12.6*	31.8	-27.1%	9.2%	2.5%	17.4%
Cc1cccc(C)c1NC(=O)CN(C)C(=O)c1cccc(S(=O)(=O)N2CCN(c3ccc(F)cc3)CC2)c1	x	x	x	u	7.1%	16.5µM*
COC(=O)c1ccc(NC(=O)CSc2nc3cc4ccccc4cc3[nH]2)cc1	x	x	x	x	-0.6%	x
O=C(CCc1ccccc1)Nc1ccc2c(c1)OCCO2	47.7*	66.7*	-10.9%	17.4%	-3.3%	9.0%
COc1ccccc1NC(=O)C(C/C=C(\C)Cl)C(C)=O (stereo not drawn)	-3.6	-4.6	-4.4%	1.4%	-2.2%	8.7%
Cc1ccc(S(=O)(=O)c2nc(-c3cccs3)oc2SC(C)c2ccccc2)cc1 (stereo not drawn)	x	x	x	x	-0.8%	x
COc1ccc(C2Sc3nncn3N2Cc2ccc(C#N)cc2)cc1 (stereo not drawn)	-5.8	-2.2	1.9%	13.1µM*	4.8%	-9.1%
CCCc1nc2c(ccc3ccccc32)cc1CC	8.9	-9.8	5.8%	9.7%	1.5%	-3.8%
COc1ccc(C2CC(=O)N(CC(=O)Nc3ccc(C(C)=O)cc3)c3ccccc3S2)cc1OC (stereo not drawn)	x	x	x	x	3.8%	x
O=C(c1ccc(S(=O)(=O)NCc2ccco2)cc1)N1CCN(c2ccc(F)cc2)CC1	x	x	x	u	-13.0%	u
O=S(=O)(NCCc1csc(-c2cccnc2)n1)c1ccc(Cl)s1	-6.0	-12.7	-193.7%	u	-17.8%	x
O=C(COc1ccccc1Cl)N(Cc1cccc(F)c1)C1CCS(=O)(=O)C1 (stereo not drawn)	x	x	x	x	-0.4%	x
Cc1ccc(N(CC(=O)NC(C)C)C(=O)CCC(=O)Nc2nccs2)cc1C	-2.2	-6.6	1.5%	u	11.3%	x
COCCCN1C(=O)c2ccc(C(=O)Nc3ccc(C)cc3C)cc2C1=O	-2.2	27.6	-0.6%	-1.4%	-22.1%	-7.8%[0.00184 µM]
O=C(Nc1cccc(F)c1)Nc1ccnn1C1CCN(C(=O)c2cscn2)CC1	41.3*	51.2*	4.4%	0.6%	-6.3%	1.2%
COc1ccc(CCN2CC(C(=O)Nc3nnc(Cc4ccccc4)s3)CC2=O)cc1OC (stereo not drawn)	x	x	x	u	-12.6%	u
Cc1cc2ccccn2c1C(=O)c1ccc(N/N=C/c2ccc(C(=O)O)cc2)c([N+](=O)[O-])c1	7.5	17.4	-3.0%	1.7%	1.3%	-12.3%
CCCCn1c(N)c(N(CCOC)C(=O)c2ccc3c(c2)C(=O)N(c2cc(C)ccc2C)C3=O)c(=O)[nH]c1=O	-7.8	24.9	3.9%	42.5%	-19.8%	33.8%
OC(CNCc1ccccc1)c1ccccc1 (stereo not drawn)	1.4	1.1	0.7%	u	1.1%	9.28µM*
CCOC(=O)N1CCN(C(=O)COC(=O)Cc2ccc(OC)cc2)CC1	-7.5	3.3	20.0%	70.7%	7.1%	-7.8%
CCCCCc1ccc(OCCOCCn2c[n+](C)c3ccccc32)c(CCCCC)c1	-5.8	-13.3	x	-19.8%[1.15 µM]	-9.0%	2.94µM*
SMILES	Cycloheximide cs	Shiga toxin inh	NS1 inh	Pf growth 96h	Sm TGR inh	Pf growth 48h
Cc1ccc(N2C(=O)c3ccc(C(=O)N4CCOCC4)cc3C2=O)cc1C	-0.7	14.7	-2.2%	-22.4%	-17.8%	-6.4%
COc1ccc(-c2cc(-c3ccc(OC)c(OC)c3)n[nH]2)c(O)c1	70.5*	96.8*	-58.2%	u	2.4%	x
CCc1c(C)sc(NC(=O)c2ccccc2[N+](=O)[O-])c1C(N)=O	-2.1	0.0	-3.5%	62.9%	-9.4%	56.4%
O=C(c1cc(Cl)ccc1Cl)N1CCN(c2ccccn2)CC1	-6.7	-10.7	-24.5%	-17.8%	3.6%	8.0%
CCCC1NC(=S)N(C2CCCCC2)C1=O (stereo not drawn)	-1.8	-13.5	5.9%	2.94µM*	-3.8%	0.1%
S=C(Nc1ccc(Cl)cc1Cl)N1CCCCC1	17.1*	52.5	12.0%	u	-20.4%	24.7%
Cc1ccc(CNC(=O)Cn2c(=O)n(-c3cccc(Cl)c3)c(=O)c3sc4ccccc4c32)cc1	x	x	x	x	-1.8%	x
O=C(NC1CC2CCCC(C1)N2C(=S)Nc1ccccc1)C1CC1 (stereo not drawn)	-5.2	-16.1	2.7%	9.5%	2.7%	20.7%

Screening results from PubChem BioAssay.
